Most compounds without a hit are left out; they make up all but 2.8% or so of the library.
Pol eta inh-1: qHTS for Inhibitors of Polymerase Eta; DNA polymerase eta (Homo sapiens), Q9Y253; recombinant Pol eta, fluorescent DNA replication assay; Potency, µM (doses to about 114 µM), for the others: at the highest dose activity change, negative = inhibition, actives largely listed as inhibitors; actives 1.2% (n = 390,000); AID 588591, 2011; note: potency is the fitted concentration of half-maximal effect; % is set by controls: 0 for no effect and ±100 for the full control effect
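Pol eta (10 nM) was preincubated with compounds for 15 min at room temperature, after which fluorescent replication substrate (50 nM final) was added to start the reaction. Fluorescence was read kinetically at 0 and 10 min.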
Pol beta inh: qHTS Assay for Inhibitors of DNA Polymerase Beta. AID 485314, 2010. actives 1.3% (n = 340,000). Potency, µM (top dose mostly 114 µM), without a hit: at the highest dose activity change, negative = inhibition, usual class: inhibitors. Pol beta primer extension/strand displacement, fluorescence kinetic; note: potency is the fitted concentration of half-maximal effect; % is set by controls: 0 for no effect and ±100 for the full control effect
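Enzyme-only controls used 10 nM Pol beta; buffer lacking enzyme served as negative control. Compound preincubated 15 min, then 50 nM substrate added; 0 and 10 min reads at room temperature.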
PI5P4Ka inh: qHTS for Inhibitors of phosphatidylinositol 5-phosphate 4-kinase (PI5P4K); Phosphatidylinositol 5-phosphate 4-kinase type-2 alpha (Homo sapiens), P48426; PI5P4Kalpha enzyme, ADP-Glo luminescence, 60 min; hits give low values; max response, %; actives 1.2% (n = 330,000); AID 652105, 2013; active = max response of -50% or lower; inconclusive = between -30% and -50%; inactive = -30% or higher; note: value at the top dose of about 77 µM; % is set by controls: 0 for no effect and ±100 for the full control effect
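PI5P4Kalpha ADP-Glo assay; 5 microM ATP final; 60 min RT reaction; HEPES pH 7.4/EGTA/CHAPS, 5% DMSO; controls lacking substrate or enzyme; luminescent end-point.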
WRN helicase inh: qHTS for Inhibitors of WRN Helicase; WRN helicase unwinding, fluorescent forked duplex, kinetic; Potency, µM (titrated, usually from 114 µM), for the others: at the top dose activity change, negative = inhibition, usual class: inhibitors; actives 0.46% (n = 360,000); note: potency is the fitted concentration of half-maximal effect; % is set by controls: 0 for no effect and ±100 for the full control effect; nearly all actives have a fitted effect of over 55% in size
Target sequence (Q14191 whole entry, looked up): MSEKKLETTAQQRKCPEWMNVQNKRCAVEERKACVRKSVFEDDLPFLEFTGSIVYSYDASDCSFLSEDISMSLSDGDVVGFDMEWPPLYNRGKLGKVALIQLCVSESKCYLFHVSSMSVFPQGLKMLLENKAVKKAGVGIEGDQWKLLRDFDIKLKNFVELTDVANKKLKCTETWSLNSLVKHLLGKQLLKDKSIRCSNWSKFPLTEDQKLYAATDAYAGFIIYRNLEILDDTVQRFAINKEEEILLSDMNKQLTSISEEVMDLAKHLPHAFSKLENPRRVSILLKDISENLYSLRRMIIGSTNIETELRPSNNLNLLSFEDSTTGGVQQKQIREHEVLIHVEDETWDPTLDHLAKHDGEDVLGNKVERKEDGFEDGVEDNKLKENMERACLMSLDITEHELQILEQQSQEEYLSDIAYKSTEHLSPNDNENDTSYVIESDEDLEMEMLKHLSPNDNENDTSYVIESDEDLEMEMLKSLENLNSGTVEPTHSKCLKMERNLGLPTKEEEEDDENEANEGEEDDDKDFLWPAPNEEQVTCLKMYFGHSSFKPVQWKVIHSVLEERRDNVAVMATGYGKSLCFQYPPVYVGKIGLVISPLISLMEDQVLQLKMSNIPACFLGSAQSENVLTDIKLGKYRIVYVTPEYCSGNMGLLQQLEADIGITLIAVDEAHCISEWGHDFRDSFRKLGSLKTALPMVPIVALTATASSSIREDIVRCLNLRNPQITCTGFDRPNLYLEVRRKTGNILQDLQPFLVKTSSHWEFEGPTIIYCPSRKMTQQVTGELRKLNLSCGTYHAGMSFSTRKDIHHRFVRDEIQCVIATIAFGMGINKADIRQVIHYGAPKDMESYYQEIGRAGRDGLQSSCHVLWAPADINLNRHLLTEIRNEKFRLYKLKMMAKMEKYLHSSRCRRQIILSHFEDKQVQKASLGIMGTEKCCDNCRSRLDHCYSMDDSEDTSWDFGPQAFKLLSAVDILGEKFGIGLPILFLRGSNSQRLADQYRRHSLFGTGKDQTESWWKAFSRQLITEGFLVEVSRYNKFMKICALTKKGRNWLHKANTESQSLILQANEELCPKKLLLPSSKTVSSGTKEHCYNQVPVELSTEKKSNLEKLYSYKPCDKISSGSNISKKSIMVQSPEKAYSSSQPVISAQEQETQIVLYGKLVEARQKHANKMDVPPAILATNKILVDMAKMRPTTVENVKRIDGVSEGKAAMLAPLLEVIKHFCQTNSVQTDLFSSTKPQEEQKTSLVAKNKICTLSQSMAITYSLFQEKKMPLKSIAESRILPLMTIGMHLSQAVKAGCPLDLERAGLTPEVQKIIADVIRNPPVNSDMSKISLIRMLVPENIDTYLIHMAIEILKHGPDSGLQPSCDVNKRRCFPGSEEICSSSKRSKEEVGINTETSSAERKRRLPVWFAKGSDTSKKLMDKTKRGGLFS
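WRN at 20 nM final preincubated with compound 15 min at room temperature; reaction started with 100 nM fluorophore/quencher forked duplex oligonucleotide and 2 mM ATP final. Unwinding followed kinetically by red fluorescence (ex 525, em 598 nm).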
Pol kappa inh-1: qHTS for Inhibitors of Polymerase Kappa; DNA polymerase kappa (Homo sapiens), Q9UBT6; purified Pol kappa, fluorescent DNA synthesis assay, 10 min; Potency, µM (highest dose often 107 µM), for inactives: at the highest dose activity, negative = inhibition, usual class: inhibitors; actives 0.53% (n = 400,000); AID 588579, 2011; note: potency is the fitted concentration of half-maximal effect; % is set by controls: 0 for no effect and ±100 for the full control effect
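Fluorescent qHTS in 1536-well format: enzyme (10 nM) and compound sat 15 min at room temperature before 50 nM substrate (final) was added. Signal taken at 0 and 10 min; no-enzyme buffer wells were negative controls.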
POLI inh: qHTS for Inhibitors of Polymerase Iota; Potency, µM (series often up to 115 µM), inactives show at the highest dose activity, negative = inhibition, usual class: inhibitors; AID 588590, 2011; DNA polymerase iota (Homo sapiens), Q9UNA4; actives 1% (n = 390,000); Pol iota fluorescent replication assay, 10 min; note: potency is the fitted concentration of half-maximal effect
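Pol iota at 10 nM preincubated 15 min with compounds at room temperature; reaction started with fluorescent substrate, 50 nM final. Fluorescence read kinetically at 0 and 10 min; buffer-only wells as negative control.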
GALK confirm: Confirmation Assay for Inhibitors of Human Galactokinase (GALK); shares compounds with Pol eta inh-1; purified GALK, Kinase-Glo ATP depletion luminescence; Potency, µM (titrated, usually from 115 µM), without a hit: top-dose activity, negative = inhibition, hits mostly inhibitors; actives 70% (n = 150)
GALK redox cs: Confirmatory Assay for Inhibitors of Human Galactokinase (GALK): Phenol-HRP redox assay counterscreen. shares compounds with Pol eta inh-1. Phenol red-HRP H2O2 redox cycling, absorbance 600 nm. Potency, µM (highest dose often 115 µM), inactives show at the highest dose activity change, negative = H2O2 signal, most hits filed as inhibitors. actives 40% (n = 150)
HEK293 tox: Secondary Assay for Inhibitors of Human Galactokinase (GALK): HEK-293 Cell Viability Assay; shares compounds with Pol eta inh-1; HEK-293 viability, ATP luminescence (CellTiter-Glo), 24/48 h; Potency, µM (doses to about 46.1 µM), for the others: at the highest dose activity change, negative = cytotoxicity, actives largely listed as inhibitors; actives 10% (n = 170); AID 2547, 2010; note: potency is the fitted concentration of half-maximal effect; % is set by controls: 0 for no effect and ±100 for the full control effect
Pol kappa inh-2: qHTS for Inhibitors of Polymerase Kappa: Confirmatory Assay for Cherry-picked Compounds | shares compounds with Pol eta inh-1 | purified Pol-kappa, fluorescent strand-displacement substrate | Potency, µM, hits mostly inhibitors | actives 76% (n = 920) | AID 720501, 2013; note: potency is the fitted concentration of half-maximal effect
Pol eta inh-2: qHTS for Inhibitors of Polymerase Eta: Confirmatory Assay for Cherry-picked Compounds | shares compounds with Pol eta inh-1 | Pol eta primer extension, TAMRA/BHQ fluorescence, 10 min | Potency, µM, most hits filed as inhibitors | actives 64% (n = 2,600) | AID 720502, 2013; note: potency is the fitted concentration of half-maximal effect
* hit, by the source's call; ? = inconclusive; / = no result shown; [ ] = dose if it differs, or a comment. Unless noted, calls come from the whole dose curve; as a rule, active = well fitted curve in the direction sought with a large enough effect; inconclusive = small, poorly fitted or top-dose-only effect, or another doubt; inactive = no such curve, though single readings can be large; an effect the other way counts as inactive or inconclusive.

SMILES | Pol eta inh-1 | Pol beta inh | PI5P4Ka inh | WRN helicase inh | Pol kappa inh-1 | POLI inh | Pol eta inh-2 | others
O=C1Nc2ccccc2/C1=C/c1nc2ccccc2c(=O)n1-c1ccc(O)cc1 | ? | ? | -20.8 | ? | ? | 17.8µM* | ?
Cc1cc(C)cc(N2C(=O)NC(=O)/C(=C\C=C\c3ccco3)C2=O)c1 | 17.8µM* | 28.2µM* | -29.6 | 50.1µM* | 39.8µM* | 22.4µM* | 30.1* | Pol kappa inh-2=18.9*
CC(C)(C)c1cc(C=C(C#N)C#N)cc(C(C)(C)C)c1O | -15.0% | 9.6%[57.1 µM] | 1.5 | -5.8% | 2.1%[60.1 µM] | 0.5% | /
O=c1c2ccccc2nc(-c2ccco2)n1-c1nccs1 | ? | -1.7% | 2.2 | -34.3%[57.1 µM] | -35.7% | ? | ?
O=C(OC1Cc2c(O)cc(O)cc2OC1c1cc(O)c(O)c(O)c1)c1cc(O)c(O)c(O)c1 (centres undefined) | / | / | / | / | 0.562µM* | / | / | GALK confirm=9.43µM*;GALK redox cs=-9.8%;HEK293 tox=-6.9%
O=C(CN1CCOCC1)c1ccc2ccccc2c1 | / | / | / | / | -1.6% | 9.2% | /
CCN1C[C@@]2(COC)CCC(OC)[C@]34C5C[C@]6(O)[C@@H](OC)C[C@](OC(C)=O)(C([C@H](OC)C23)[C@H]14)C5[C@H]6OC(=O)c1ccc(OC)cc1 (some centres undefined) | / | / | / | / | 14.7%[60.1 µM] | / | /
Cn1cccc1/C=C1/C(=O)NC(=O)N(Cc2ccccc2)C1=O | ? | 3.7% | -65.8* | ? | 79.4µM* | 15.8µM* | 75.7*
COc1ccc(NC(=O)N2CC3(CCN(C(=O)Oc4ccccc4)CC3)C2)cc1 | / | / | / | / | -9.2%[60.1 µM] | / | /
O=C1NC(=O)C(=Cc2ccc(SC3CCCCC3)o2)C(=O)N1 | 20µM* | 20µM* | -74.8* | ? | -90.5% | 10µM* | 47.8*
Cc1ccc(N2C(=O)NC(=O)/C(=C/C=C/c3ccco3)C2=O)cc1 | ? | 31.6µM* | -23.8 | 44.7µM* | 20µM* | 11.2µM* | ?
Cc1cccc(N2C(=O)NC(=O)/C(=C\c3ccc4c(c3)CCCN4Cc3ccccc3)C2=O)c1 | 22.4µM* | -27.6% | ? | 236.9%[57.1 µM] | -1.0% | ? | ?
CN(CCOc1ccc(C=C2C(=O)NC(=O)NC2=O)cc1)c1ccccn1 | 10.9% | 16.4% | ? | -6.6% | -0.9% | -35.2% | /
Cc1ccc(-c2nc3ccccc3c(=O)n2-c2nccs2)cc1 | 1.9% | -16.7% | / | -0.9% | 1.0% | 8.0% | /
Cc1ccccc1N1C(=O)/C(=C/c2ccco2)C(=O)NC1=S | / | 0.316µM* | / | / | / | / | / | GALK confirm=?;GALK redox cs=-25.5%;HEK293 tox=-0.6%
Cc1cccc(Oc2nc3c(C)cccn3c(=O)c2/C=C(\C#N)c2nc3ccccc3s2)c1 | 50.1µM* | -16.5% | / | / | -12.4% | -10.4% | ? | Pol kappa inh-2=42.3*
CC1=NN(c2ccccc2)C(=O)C1/C=C1/C(=O)NC(=O)N(c2cccc(C)c2)C1=O (centres undefined) | / | 19.3% | / | / | / | / | /
N=C1/C(=C\c2ccc(OC(=O)c3ccccc3Cl)cc2)C(=O)N=C2SC(N3CCOCC3)=NN12 | 22.4µM* | 39.8µM* | -67.1* | ? | ? | -80.8% | 37.9*
CC[N+](C)(CC)CCCCOc1ccc2c(c1)C(=O)c1cc(OCCCC[N+](C)(CC)CC)ccc1-2 | ? | ? | -13.3 | 39.8µM* | ? | 14.1µM* | ?
CCOc1ccc(NC(=O)CSc2oc(-c3ccccc3)nc2S(=O)(=O)c2ccc(Cl)cc2)cc1 | -8.1% | ? | / | / | 0.0% | -4.8% | /
O=C1NC(=O)N(c2ccc3c(c2)OCO3)C(=O)/C1=C\c1ccc(N2CCCCC2)o1 | -9.2% | 22.8% | -4.5 | -15.3% | -0.1% | 15.8% | /
N#CC1=C(N)Oc2c(c(=O)oc3ccccc23)C1c1ccc([N+](=O)[O-])o1 (centres undefined) | 20µM* | ? | -8.0 | ? | 50.1µM* | ? | 84.9* | Pol kappa inh-2=37.7*
Cc1c(N=Cc2c(O)n(Cc3ccco3)c(=O)[nH]c2=O)c(=O)n(-c2ccccc2)n1C | 17.8µM* | ? | -6.4 | -10.2%[11.6 µM] | -28.8% | ? | ?
O=C1NC(=O)N(CCC2=CCCCC2)C(=O)/C1=C/c1cccs1 | ? | ? | -63.4* | ? | -39.5% | ? | ?
CC(C)OP(=O)(OC(C)C)C(O)c1cccc([N+](=O)[O-])c1 (centres undefined) | -12.3% | 20.5% | -0.3 | 4.5% | -9.6% | 42.7% | /
N#CC1(N2CCCCC2)CCCCC1 | / | / | / | / | 3.2%[19.4 µM] | / | /
O=C(N/N=C/c1c(O)n(Cc2ccco2)c(=O)[nH]c1=O)c1ccccc1O | 14.1µM* | -29.0% | -82.7* | ? | 79.4µM* | 28.2µM* | 30.1*

Source: PubChem BioAssay (National Center for Advancing Translational Sciences (NCATS))
